# In PubChem BioAssay AID434958 (Southern Research Specialized Biocontainment Screening …, 2010):
# Among all 1,200 compounds or so, about 400 (33%) were called active. No rule for the calls is given here. Only a sample is shown. Entries with a potency or affinity are not part of this list.
# Experiment: mammalian cell cytotoxicity, dose response, cytotoxicity control (AID 434958);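 also: cells exposed to compound for 72 hours before readout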
# Conditions: cytotoxicity counter-screen; series mostly up to 40 µM
row,SMILES,outcome
1,COc1ccc(NC(=O)COC(=O)Cc2ccc(-c3ccccc3)cc2)c(OC)c1,inactive
2,COc1ccccc1NC(=O)COc1ccc(CO)cc1Cl,inactive
3,COc1cccc(C(=O)C2CCCN(Cc3ccccn3)C2)c1 (configuration not stated),inactive
4,COc1ccc(-c2cc3cc(OC)c(OC)cc3c(C)n2)cc1,inactive
5,COc1ccc(OC)c2nc(-c3ccc4c(c3)OCO4)ccc12,inactive
6,CC(=O)c1c(OC(=O)c2cccc(Cl)c2)c2ccccc2n1C,inactive
7,CCOC(=O)c1ccc(N2CN(C3CCCCC3)CNC2=S)cc1,inactive
8,N=C1C(c2nc3ccccc3[nH]2)=C(O)CN1c1ccc(F)cc1,inactive
9,Cn1c2ccccc2c(=O)c2cc(C#CC3(O)CCCCC3)ccc21,inactive
10,O=C(O)C1CC(=O)N(c2ccc(OCc3ccccc3Cl)cc2)C1 (configuration not stated),inactive
11,CSc1ccccc1C(=O)Nc1cccc([N+](=O)[O-])c1C,inactive
12,Cc1nn(-c2ccccc2)c(N2CCCC2)c1/C=C1\N=C(c2ccc(F)cc2)OC1=O,inactive
13,Cc1cc(C)nc(SCC(=O)Nc2ccccc2[N+](=O)[O-])n1,inactive
14,Cc1sc2nc(C(C)(C)C)oc(=O)c2c1C,inactive
15,CC/C(=N\NC(=O)c1ccc(-c2ccccc2)cc1)C12CC3CC(CC(C3)C1)C2,inactive
16,CCCCOc1ccc(C(=O)Oc2cccnc2)cc1,inactive
17,CN(C)S(=O)(=O)c1ccc(C(=O)OCC2CC2(Cl)Cl)cc1 (configuration not stated),inactive
18,N/C(=N\c1nc2ccccc2o1)NC(=O)c1ccccc1Br,inactive
19,CCOC(=O)N1CCN(C(=O)CSc2nnc(COc3ccccc3)o2)CC1,inactive
20,O=C1C(Cl)=C(N2CCCCC2)C(=O)N1c1ccccc1,inactive
21,CCNC(=S)N/N=C1\C(=O)c2cccc3cccc1c23,inactive
22,O=C(CSc1ncnc2c1cnn2-c1ccccc1)Nc1ccc2c(c1)OCO2,inactive
23,Fc1ccc(-c2csc(NC(=S)Nc3ccccc3)n2)cc1,inactive
24,O=C(CCC(=O)Nc1ccccc1)NNC(=O)c1ccco1,inactive

row,SMILES,outcome
1,Cc1ccccc1OCC(=O)Nc1ccccc1N1CCOCC1,inactive
2,Cc1ccc(C)c(NC(=O)c2cc(-c3cccnc3)nc3ccccc23)c1,inactive
3,COc1cccc(NC(=O)C2CC2)c1,inactive
4,c1ccc(Nc2ncnc3c2oc2ccccc23)cc1,inactive
5,C=CCNC(=S)NC(=O)c1csc([N+](=O)[O-])c1,inactive
6,COC(=O)c1ccc(/C=N\NC(=O)c2ccc(C)cc2Cl)cc1,inactive
7,CC1CCN(CCOc2ccc(OCc3ccccc3)cc2)CC1,inactive
8,Cc1ccc(S(=O)(=O)NCCCCCC(=O)Nc2ccccn2)cc1,inactive
9,Cn1c(O)c(/C=C2/C=CC=N2)c(=O)[nH]c1=O,inactive
10,COc1ccc(NC(=O)c2cc(C)nc3ccccc23)c(OC)c1,inactive
11,Cc1cc(C)c(C)c(S(=O)(=O)N2C(=S)NC(=O)C2CC(C)C)c1C (configuration not stated),inactive
12,CC(=O)c1ccc(OC(=O)N(c2ccccc2)c2ccccc2)cc1,inactive
13,CN(C)C1=C(Cl)C(=O)N(c2ccc(Cl)c(Cl)c2)C1=O,inactive
14,CCCCOc1ccccc1NC(=O)c1ccco1,inactive
15,O=c1c2c3n(c(=S)nc2[nH]n1-c1ccccc1)CCCCC3,inactive
16,CCN(CC(=O)Nc1ccc2c(c1)OCCO2)C(=O)c1ccc([N+](=O)[O-])s1,inactive
17,COc1ccc(NCC(=O)N/N=C/C(C)c2ccccc2)cc1 (configuration not stated),inactive
18,COc1ccc(N2C(=O)NC(=O)/C(=C\c3ccc([N+](=O)[O-])s3)C2=O)cc1,inactive
19,Cc1cc(/C=N/NC(=O)CC#N)c(C)n1-c1ccc([N+](=O)[O-])cc1,inactive
20,CCCc1cc(C(=O)OCC(=O)N2CCN(c3ccc(OC)cc3)CC2)sc1C,inactive
21,COc1cc(C(=O)NNC(=O)c2cc(-c3ccccc3)n[nH]2)cc(OC)c1C,inactive
22,COc1ccc(C2c3c(C)nn(-c4ccccc4)c3NC(=O)N2c2ccccc2)cc1 (configuration not stated),inactive
23,CCOC(=O)C1CSC(CC(=O)Nc2ccc(Cl)c(Cl)c2)C(=O)N1 (configuration not stated),inactive
24,CCOC(=O)C1CCN(c2ccc(C(N)=O)cc2[N+](=O)[O-])CC1,inactive

row,SMILES,outcome
1,CCCCC(=O)NC(=S)Nc1ccc(NC(=O)C(C)C)c(OC)c1,inactive
2,O=C1C(Cl)=C(N2CCCCCC2)C(=O)N1c1ccc(Br)cc1,inactive
3,CCOCC(=O)Nc1cc(C(F)(F)F)ccc1Oc1cccc(Br)c1,inactive
4,COc1cc(OC)c(C(=O)Nc2cccc3ccccc23)cc1OC,inactive
5,C/C(=N\OCC(=O)Nc1nc2ccccc2s1)c1ccccc1,inactive
6,CCCCNC(=O)c1onc(CSc2ccc(OC)cc2)c1C(=O)O,inactive
7,COC(=O)c1c(NC(=O)C2c3ccccc3Oc3ccccc32)sc(C)c1C,inactive
8,COc1ccc(Cl)cc1NC(=O)C/C(C)=N/NC(=O)CC#N,inactive
9,COc1ccc(OC)c(NC(=O)c2ccccc2SC)c1,inactive
10,O=C(CCSc1ccccc1)Nc1nc2c(s1)CCCC2,inactive
11,CCOC(=O)C(=CNc1ccc2c(c1)c1ccccc1n2CC)C(=O)OCC,inactive
12,Cc1cc(C)cc(SCc2noc(C(=O)NC(C)C)c2C(=O)O)c1,inactive
13,COc1ccccc1C(=O)Nc1ccc2c3c(cccc13)CC2,inactive
14,CCOC(=O)CNC(=O)/C(=C\c1ccc(F)cc1)NC(=O)c1ccccc1,inactive
15,CC(/C=N/NC(=O)c1cc(C(C)(C)C)[nH]n1)=C\c1ccccc1,inactive
16,C/C(CC(=O)NCc1ccco1)=N\NC(=O)CC#N,inactive
17,COc1ccc(/C(O)=C/C(=O)C(=O)NNC(=O)C(O)(c2ccccc2)c2ccccc2)cc1,inactive
18,CCOC(=O)c1cc(-c2ccccc2)sc1NC(=O)C(C)N1C(=O)NC(C)(c2ccc(Cl)cc2)C1=O (configuration not stated),inactive
19,Cc1ccc(C)c(CSc2nnc(C)c(=O)n2N)c1,inactive
20,O=C(/C=C/c1cc(Br)ccc1F)OCC(=O)N1CCCC1,inactive
21,CCc1cc(C(=O)O)c(NC(=O)/C=C/c2ccc(OC)cc2)s1,inactive
22,CC(C)Oc1ccc(N2CC(C(=O)Nc3ccccc3F)CC2=O)cc1 (configuration not stated),inactive
23,CSc1nnc(-c2ccc(NC(N)=S)cc2)o1,inactive
24,Cc1ccc(S(=O)(=O)N[C@H](C(=O)OCn2nnc3ccccc3c2=O)C(C)C)cc1,inactive
